The values that follow come from ChEMBL document CHEMBL1961873, “Compounds: GSK PKIS; Assays: Nanosyn kinase panel” (2012).

Experiment [1] addresses T1, Aurora kinase A (Homo sapiens) (UniProt O14965).
T1 sequence (whole entry): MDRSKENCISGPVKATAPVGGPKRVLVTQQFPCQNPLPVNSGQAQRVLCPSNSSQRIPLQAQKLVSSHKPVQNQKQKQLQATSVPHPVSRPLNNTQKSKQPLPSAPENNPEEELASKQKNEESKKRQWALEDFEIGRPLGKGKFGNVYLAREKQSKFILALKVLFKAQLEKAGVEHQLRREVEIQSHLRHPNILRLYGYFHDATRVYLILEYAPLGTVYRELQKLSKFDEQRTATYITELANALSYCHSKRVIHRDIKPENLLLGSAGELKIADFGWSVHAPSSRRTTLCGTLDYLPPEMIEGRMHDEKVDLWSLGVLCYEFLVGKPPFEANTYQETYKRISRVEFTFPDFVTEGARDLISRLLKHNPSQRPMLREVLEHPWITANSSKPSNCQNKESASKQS
The conditions noted are these: at 1 µM.

Experiment [2] addresses Aurora kinase B (Homo sapiens) (UniProt Q96GD4). As to conditions: at 0.1 µM.
Experiment [3] shares this target. The conditions noted are these: at 1 µM.
Experiment [4] deals with T2, Aurora kinase C (Homo sapiens) (UniProt Q9UQB9).
T2 sequence (whole entry): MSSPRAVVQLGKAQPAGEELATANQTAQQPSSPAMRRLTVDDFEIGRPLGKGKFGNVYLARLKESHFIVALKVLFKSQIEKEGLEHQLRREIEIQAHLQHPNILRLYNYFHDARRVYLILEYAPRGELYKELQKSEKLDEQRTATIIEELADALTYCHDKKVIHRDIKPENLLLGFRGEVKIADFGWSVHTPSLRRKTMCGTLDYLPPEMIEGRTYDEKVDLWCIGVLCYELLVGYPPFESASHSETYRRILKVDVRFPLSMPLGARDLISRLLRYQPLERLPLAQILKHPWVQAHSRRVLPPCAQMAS
As to conditions: at 0.1 µM.

The target of experiment [5] is T2, Aurora kinase C (Homo sapiens). As to conditions: at 1 µM.
Experiment [6] deals with Serine/threonine-protein kinase 10 (Homo sapiens) (UniProt O94804). As to conditions: at 0.1 µM.
Chain of Serine/threonine-protein kinase 10 (Homo sapiens) (O94804 whole entry, looked up): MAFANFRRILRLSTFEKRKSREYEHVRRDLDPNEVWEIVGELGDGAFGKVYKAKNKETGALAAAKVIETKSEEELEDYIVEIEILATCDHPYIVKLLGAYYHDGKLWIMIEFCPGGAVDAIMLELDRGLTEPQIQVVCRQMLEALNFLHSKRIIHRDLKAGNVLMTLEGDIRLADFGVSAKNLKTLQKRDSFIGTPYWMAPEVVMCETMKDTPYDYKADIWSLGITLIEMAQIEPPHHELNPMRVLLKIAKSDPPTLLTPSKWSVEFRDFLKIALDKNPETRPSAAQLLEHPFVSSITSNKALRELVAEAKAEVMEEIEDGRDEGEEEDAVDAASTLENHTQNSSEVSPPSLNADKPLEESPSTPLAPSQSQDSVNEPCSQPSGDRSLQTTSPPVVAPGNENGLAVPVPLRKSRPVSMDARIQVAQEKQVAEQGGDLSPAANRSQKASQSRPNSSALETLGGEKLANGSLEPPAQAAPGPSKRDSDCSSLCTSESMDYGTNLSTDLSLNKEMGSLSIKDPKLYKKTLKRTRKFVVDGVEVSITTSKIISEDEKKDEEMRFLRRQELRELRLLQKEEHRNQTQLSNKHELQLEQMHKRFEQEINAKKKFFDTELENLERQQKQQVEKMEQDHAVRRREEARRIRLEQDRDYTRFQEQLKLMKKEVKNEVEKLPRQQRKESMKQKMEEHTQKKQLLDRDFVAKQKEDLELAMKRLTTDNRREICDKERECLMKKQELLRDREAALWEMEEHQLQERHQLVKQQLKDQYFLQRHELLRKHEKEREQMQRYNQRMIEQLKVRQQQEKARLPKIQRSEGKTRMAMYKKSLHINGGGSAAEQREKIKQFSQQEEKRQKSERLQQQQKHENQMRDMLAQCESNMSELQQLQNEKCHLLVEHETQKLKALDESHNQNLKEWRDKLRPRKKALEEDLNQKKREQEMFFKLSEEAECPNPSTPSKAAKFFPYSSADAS
For experiment [7] the target is unchanged. The conditions noted are these: at 1 µM.
Experiment [8] addresses T3, Mitogen-activated protein kinase kinase kinase kinase 2 (Homo sapiens) (UniProt Q12851).
T3 sequence (whole entry): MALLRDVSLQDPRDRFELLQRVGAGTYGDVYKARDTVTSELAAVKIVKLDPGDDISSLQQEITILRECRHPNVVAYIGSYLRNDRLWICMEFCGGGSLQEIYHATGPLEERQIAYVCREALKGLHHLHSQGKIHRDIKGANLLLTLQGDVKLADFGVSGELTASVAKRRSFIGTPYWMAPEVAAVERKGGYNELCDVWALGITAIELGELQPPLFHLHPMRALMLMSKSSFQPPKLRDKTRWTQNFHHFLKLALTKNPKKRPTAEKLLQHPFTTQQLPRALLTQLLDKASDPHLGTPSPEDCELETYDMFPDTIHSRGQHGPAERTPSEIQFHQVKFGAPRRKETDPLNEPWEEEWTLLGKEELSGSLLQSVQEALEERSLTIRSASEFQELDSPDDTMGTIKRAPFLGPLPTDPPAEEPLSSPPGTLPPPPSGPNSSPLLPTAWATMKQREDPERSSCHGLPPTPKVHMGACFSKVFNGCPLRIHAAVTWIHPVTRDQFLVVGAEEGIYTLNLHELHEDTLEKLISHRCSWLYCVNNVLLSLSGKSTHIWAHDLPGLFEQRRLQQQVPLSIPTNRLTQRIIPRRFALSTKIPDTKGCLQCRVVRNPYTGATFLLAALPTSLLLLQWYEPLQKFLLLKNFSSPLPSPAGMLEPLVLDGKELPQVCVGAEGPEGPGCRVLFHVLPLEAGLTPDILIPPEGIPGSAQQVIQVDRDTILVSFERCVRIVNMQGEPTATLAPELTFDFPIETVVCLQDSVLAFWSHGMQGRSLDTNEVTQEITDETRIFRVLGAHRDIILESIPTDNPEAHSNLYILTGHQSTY
As to conditions: at 0.1 µM.

In experiment [9] the target is T3, Mitogen-activated protein kinase kinase kinase kinase 2 (Homo sapiens). The conditions noted are these: at 1 µM.
For experiment [10], the target named is Mitogen-activated protein kinase kinase kinase kinase 4 (Homo sapiens) (UniProt O95819). As to conditions: at 0.1 µM.
Chain of Mitogen-activated protein kinase kinase kinase kinase 4 (Homo sapiens) (O95819 2-1239 limits assumed): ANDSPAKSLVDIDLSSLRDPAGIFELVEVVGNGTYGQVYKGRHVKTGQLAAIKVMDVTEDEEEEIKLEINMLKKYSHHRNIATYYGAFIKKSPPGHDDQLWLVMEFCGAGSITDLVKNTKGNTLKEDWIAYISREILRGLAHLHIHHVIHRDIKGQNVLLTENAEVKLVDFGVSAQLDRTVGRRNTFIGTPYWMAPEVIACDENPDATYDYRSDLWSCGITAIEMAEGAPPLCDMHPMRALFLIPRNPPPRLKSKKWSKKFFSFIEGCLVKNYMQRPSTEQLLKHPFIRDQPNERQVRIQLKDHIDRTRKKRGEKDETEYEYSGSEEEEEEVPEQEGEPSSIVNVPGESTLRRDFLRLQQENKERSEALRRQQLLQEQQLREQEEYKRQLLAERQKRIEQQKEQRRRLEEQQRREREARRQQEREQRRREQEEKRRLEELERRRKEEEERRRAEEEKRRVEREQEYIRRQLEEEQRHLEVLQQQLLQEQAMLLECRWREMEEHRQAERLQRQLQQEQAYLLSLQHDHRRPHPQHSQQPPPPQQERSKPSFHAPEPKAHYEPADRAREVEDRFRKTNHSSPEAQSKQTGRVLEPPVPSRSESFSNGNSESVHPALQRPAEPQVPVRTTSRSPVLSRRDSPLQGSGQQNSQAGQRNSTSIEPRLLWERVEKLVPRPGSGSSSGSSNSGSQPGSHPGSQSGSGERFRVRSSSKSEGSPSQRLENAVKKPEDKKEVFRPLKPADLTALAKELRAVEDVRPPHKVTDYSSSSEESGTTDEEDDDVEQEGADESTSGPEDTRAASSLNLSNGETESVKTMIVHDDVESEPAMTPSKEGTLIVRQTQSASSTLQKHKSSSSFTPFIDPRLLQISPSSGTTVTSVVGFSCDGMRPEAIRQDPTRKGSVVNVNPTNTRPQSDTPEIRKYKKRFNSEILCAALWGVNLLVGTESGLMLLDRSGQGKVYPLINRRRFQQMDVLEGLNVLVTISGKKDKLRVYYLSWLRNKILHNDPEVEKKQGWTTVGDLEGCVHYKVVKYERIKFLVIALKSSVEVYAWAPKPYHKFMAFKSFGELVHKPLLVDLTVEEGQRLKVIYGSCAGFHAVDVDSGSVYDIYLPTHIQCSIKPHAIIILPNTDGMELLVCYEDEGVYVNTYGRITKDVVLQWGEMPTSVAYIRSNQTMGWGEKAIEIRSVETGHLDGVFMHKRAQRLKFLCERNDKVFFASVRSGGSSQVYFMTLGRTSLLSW
The target is the same in experiment [11]. The conditions noted are these: at 1 µM.
Experiment [12] concerns the target Dual specificity mitogen-activated protein kinase kinase 1 (Homo sapiens) (UniProt Q02750). As to conditions: at 0.1 µM.
Experiment [13] shares this target. The conditions noted are these: at 1 µM.
Experiment [14] has as its target Misshapen-like kinase 1 (Homo sapiens) (UniProt Q8N4C8). The conditions noted are these: at 0.1 µM.
Experiment [15] shares this target. The conditions noted are these: at 1 µM.
Experiment [16] addresses T4, Serine/threonine-protein kinase 4 (Homo sapiens) (UniProt Q13043).
T4 sequence (whole entry): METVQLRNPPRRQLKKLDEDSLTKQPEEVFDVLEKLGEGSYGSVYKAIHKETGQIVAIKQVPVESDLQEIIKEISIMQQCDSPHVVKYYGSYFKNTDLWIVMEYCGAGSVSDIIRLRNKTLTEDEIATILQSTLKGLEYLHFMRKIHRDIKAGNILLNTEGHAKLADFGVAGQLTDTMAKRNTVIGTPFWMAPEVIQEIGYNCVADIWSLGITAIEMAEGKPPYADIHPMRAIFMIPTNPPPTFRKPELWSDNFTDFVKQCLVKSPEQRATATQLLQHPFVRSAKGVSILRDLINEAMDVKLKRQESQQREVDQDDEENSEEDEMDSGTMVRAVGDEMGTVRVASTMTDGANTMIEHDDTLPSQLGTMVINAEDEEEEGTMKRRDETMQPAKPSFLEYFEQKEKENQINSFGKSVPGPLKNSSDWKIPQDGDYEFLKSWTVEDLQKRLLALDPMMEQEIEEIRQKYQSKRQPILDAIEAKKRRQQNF
The conditions noted are these: at 0.1 µM.

For experiment [17], the target named is T4, Serine/threonine-protein kinase 4 (Homo sapiens). The conditions noted are these: at 1 µM.
The target in experiment [18] is T5, Serine/threonine-protein kinase 3 (Homo sapiens) (UniProt Q13188).
T5 sequence (whole entry): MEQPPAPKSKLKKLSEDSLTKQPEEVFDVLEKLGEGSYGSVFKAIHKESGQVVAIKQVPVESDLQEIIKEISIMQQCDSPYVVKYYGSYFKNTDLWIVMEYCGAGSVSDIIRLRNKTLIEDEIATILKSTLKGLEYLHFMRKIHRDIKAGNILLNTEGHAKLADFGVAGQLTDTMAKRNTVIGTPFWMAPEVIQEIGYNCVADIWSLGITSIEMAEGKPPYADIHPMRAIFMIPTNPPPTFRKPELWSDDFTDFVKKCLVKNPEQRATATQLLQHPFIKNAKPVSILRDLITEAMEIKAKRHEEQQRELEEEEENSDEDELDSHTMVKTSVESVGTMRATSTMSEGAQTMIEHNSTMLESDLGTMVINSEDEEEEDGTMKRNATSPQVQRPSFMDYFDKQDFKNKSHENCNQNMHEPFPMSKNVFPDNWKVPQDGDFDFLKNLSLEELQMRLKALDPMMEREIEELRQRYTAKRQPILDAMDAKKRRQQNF
As to conditions: at 0.1 µM.

Experiment [19] deals with T5, Serine/threonine-protein kinase 3 (Homo sapiens). As to conditions: at 1 µM.
Experiment [20] deals with Serine/threonine-protein kinase 26 (Homo sapiens) (UniProt Q9P289). As to conditions: at 0.1 µM.
Chain of Serine/threonine-protein kinase 26 (Homo sapiens) (Q9P289 2-416 limits assumed): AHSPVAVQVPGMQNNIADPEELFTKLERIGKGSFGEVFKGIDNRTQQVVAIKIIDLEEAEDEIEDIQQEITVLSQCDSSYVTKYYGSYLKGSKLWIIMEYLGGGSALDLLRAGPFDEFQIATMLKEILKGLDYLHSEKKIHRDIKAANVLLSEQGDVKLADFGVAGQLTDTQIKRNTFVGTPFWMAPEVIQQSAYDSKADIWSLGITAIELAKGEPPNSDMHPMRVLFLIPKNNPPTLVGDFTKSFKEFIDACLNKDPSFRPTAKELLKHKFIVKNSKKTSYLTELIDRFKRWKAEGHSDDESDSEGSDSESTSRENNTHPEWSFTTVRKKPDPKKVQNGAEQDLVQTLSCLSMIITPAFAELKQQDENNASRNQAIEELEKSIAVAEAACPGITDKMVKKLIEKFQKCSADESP

Chain of Aurora kinase B (Homo sapiens) (Q96GD4 whole entry): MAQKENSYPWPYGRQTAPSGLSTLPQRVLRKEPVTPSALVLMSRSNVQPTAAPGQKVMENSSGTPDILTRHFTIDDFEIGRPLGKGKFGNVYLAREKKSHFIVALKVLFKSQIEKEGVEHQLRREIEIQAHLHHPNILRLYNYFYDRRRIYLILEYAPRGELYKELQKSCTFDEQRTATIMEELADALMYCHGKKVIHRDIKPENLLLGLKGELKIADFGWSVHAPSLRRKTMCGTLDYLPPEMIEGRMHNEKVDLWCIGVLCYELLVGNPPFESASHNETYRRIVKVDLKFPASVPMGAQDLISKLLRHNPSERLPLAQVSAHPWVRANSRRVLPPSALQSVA
Chain of Dual specificity mitogen-activated protein kinase kinase 1 (Homo sapiens) (Q02750 whole entry): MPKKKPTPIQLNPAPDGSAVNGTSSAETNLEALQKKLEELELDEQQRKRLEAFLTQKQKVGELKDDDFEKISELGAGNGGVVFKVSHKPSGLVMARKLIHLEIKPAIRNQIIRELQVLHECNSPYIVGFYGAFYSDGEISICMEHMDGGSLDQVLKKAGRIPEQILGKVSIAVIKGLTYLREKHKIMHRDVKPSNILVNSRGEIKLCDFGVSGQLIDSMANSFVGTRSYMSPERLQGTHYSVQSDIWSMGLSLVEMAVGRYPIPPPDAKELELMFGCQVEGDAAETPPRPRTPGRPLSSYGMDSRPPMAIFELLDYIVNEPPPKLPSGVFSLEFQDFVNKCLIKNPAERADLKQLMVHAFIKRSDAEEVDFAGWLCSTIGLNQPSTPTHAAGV
Chain of Misshapen-like kinase 1 (Homo sapiens) (Q8N4C8 whole entry, looked up): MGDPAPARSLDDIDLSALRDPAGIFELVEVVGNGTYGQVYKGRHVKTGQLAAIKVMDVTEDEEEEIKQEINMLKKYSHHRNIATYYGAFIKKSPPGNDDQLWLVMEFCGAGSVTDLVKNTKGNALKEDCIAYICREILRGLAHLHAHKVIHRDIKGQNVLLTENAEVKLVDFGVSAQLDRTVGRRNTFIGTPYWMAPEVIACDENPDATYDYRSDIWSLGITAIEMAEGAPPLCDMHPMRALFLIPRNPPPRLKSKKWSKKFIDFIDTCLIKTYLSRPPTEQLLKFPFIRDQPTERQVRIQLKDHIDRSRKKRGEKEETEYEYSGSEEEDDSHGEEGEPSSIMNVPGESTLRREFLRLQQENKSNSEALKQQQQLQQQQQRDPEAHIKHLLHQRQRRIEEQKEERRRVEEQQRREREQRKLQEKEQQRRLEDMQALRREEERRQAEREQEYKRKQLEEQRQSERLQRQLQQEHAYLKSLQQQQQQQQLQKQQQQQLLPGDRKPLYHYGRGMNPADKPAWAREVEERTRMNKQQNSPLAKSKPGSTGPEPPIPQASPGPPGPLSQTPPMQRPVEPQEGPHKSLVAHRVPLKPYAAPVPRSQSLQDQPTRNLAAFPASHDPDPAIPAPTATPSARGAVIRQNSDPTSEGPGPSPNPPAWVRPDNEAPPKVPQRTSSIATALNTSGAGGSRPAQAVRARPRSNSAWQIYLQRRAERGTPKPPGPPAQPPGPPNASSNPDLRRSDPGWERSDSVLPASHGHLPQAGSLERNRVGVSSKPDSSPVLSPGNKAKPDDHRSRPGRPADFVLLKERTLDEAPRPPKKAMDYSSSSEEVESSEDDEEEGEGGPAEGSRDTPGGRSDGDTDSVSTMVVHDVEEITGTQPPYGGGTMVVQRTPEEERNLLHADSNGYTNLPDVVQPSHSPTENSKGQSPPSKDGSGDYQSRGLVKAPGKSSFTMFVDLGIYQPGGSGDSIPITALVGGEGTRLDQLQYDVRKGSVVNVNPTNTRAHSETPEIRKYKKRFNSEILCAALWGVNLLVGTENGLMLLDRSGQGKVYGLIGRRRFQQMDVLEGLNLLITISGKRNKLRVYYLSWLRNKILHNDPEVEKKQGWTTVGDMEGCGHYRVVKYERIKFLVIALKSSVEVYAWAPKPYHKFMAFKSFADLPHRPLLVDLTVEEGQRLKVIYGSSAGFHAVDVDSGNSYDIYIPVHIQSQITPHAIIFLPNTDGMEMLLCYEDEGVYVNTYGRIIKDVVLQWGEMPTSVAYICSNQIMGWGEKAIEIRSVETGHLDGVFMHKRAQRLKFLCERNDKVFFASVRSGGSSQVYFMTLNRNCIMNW

What is called inhibition is the drop in the measured response relative to a control, in per cent. In the case of `NS(=O)(=O)c1ccc(-c2cc3ccncc3cc2OCc2ccccc2)cc1`, the inhibition in experiment [1] was 7.25%; in experiment [2] it was 2.9%; in experiment [3], 4.42%; in [4], -0.1%; in experiment [5] it was -6.92%; in experiment [6] it was 3.53%. Further, the inhibition is 9.35% in experiment [7]; -0.94% in experiment [8]; 2.03% in experiment [9]; 5.89% in [10]; 6.71% in experiment [11]; 4.49% in experiment [12]. In addition, the inhibition turned out to be 3.72% in [13]; 2.78% in experiment [14]; 5.92% in experiment [15]; 5.08% in [16]; 7.76% in experiment [17]; 5.7% in [18]. For the same compound, the inhibition in experiment [19] is 5.97%; in [20], 0.92%.
On to `ON=C1CCc2cc(-c3nc(C4CCNCC4)[nH]c3-c3ccncc3)ccc21`, for which the inhibition was 2.73% in experiment [1]; 0.1% in experiment [2]; 3.15% in [3]; -0.7% in [4]; 10.1% in experiment [5]; 19.7% in experiment [6]. The inhibition in experiment [7] is 63.6%; in [8], 1.74%; in [9], 4.29%; in experiment [10], 3.95%; in experiment [11] it was 21.5%; in experiment [12], 0.2%. The inhibition stood at 2.1% in experiment [13]; 4.01% in [14]; 18.4% in experiment [15]; 2.4% in [16]; 3.87% in [17]; 1.63% in experiment [18]. Further, the values for the inhibition in [19] and in experiment [20] were 2.8% and 0.5%, respectively.
On to `Nc1nccc(C#Cc2cncnc2Nc2ccc(OCc3cccc(F)c3)c(Cl)c2)n1`, for which the inhibition in experiment [1] amounted to 15.2%; in [2], 5.2%; in experiment [3], 13.2%; in [4], 3.04%; in experiment [5] it was 10.1%; in experiment [6] it was 5.76%. The inhibition in experiment [7] is 11.4%; in [8], 1.38%; in experiment [9] it was -0.42%; in experiment [10] it was 6.33%; in experiment [11], 5.46%; in [12] it was 2.67%. In addition, the inhibition in experiment [13] is 4.4%; in experiment [14], 6.95%; in [15] it was 6.41%; in experiment [16], 6.4%; in experiment [17], 10.4%; in [18], 6.63%. Further, the inhibition in experiment [19] is 7.32%; in experiment [20], -1.78%.
Take `N#Cc1c(NC(=O)c2ccccc2F)sc2c1CCCC2`: the inhibition in [1] is -2.59%; in experiment [2] it was -1.47%; in [3] it was 0.26%; in experiment [4], -2%; in experiment [5] it was 0.91%; in experiment [6], -0.59%. The inhibition is 4.2% in experiment [7]; 1.34% in experiment [8]; 2.61% in experiment [9]; -1.47% in experiment [10]; -0.82% in [11]; 0.34% in [12]. For the same compound, the inhibition in experiment [13] was -0.71%; in experiment [14], -1.75%; in [15], -2.13%; in [16], -0.37%; in experiment [17], 3.02%; in experiment [18], -3.35%. Also, the results for the inhibition in experiment [19] and in experiment [20] were 1.41% and -0.08%, respectively.
For `CCn1c(-c2nonc2N)nc2c(C#CC(C)(C)O)nc(OCCNC)cc21`, the inhibition in [1] was 4.63%; in experiment [2], 2.66%; in experiment [3], 5.49%; in [4] it was -0.74%; in [5], 3.76%; in [6] it was 5.14%. The inhibition was found to be 8.89% in experiment [7]; 0.49% in [8]; 3.15% in experiment [9]; 3.57% in experiment [10]; 6.25% in experiment [11]; 3.55% in experiment [12]. The inhibition in [13] turned out to be 3.92%; in experiment [14], 5.45%; in [15], 5.87%; in experiment [16], 3.15%; in [17], 6.97%; in experiment [18], 5.27%. In addition, the figures for the inhibition in experiment [19] and in experiment [20] were 7.27% and -3.54%, respectively.
For the compound `NS(=O)(=O)c1ccc(Nc2cc(-c3cccc(O)c3)n[nH]2)cc1`, the inhibition in experiment [1] was 17.2%; in [2] it was 9.52%; in [3] it was 19.4%; in experiment [4] it was 7.83%; in [5] it was 19.6%; in [6], 6.23%. For the same compound, the inhibition in experiment [7] amounted to 8.5%; in experiment [8] it was 2.13%; in experiment [9], 10.7%; in [10] it was 7.82%; in experiment [11] it was 17.6%; in [12] it was 7.97%. Also, the inhibition in [13] stood at 5.67%; in experiment [14], 8%; in experiment [15], 18.6%; in experiment [16], 9.01%; in experiment [17], 16.1%; in experiment [18], 8.2%. In addition, the inhibition in experiment [19] is 13.4%; in [20], -1.36%.
